Screening data deposited in PubChem BioAssay by National Center for Advancing Translational Sciences (NCATS).
Only some compounds are listed: those with a hit (about 7.3% of all), similar ones and a draw of the others.
SNCA expr inh – reduces expression of the alpha-synuclein gene; 140,000 compounds, 0.17% hits; HEK-293 SNCA-luciferase knock-in, luminescence, 24 h; Potency, µM (titrated, usually from 57.2 µM), for inactives: top-dose activity change, negative = inhibition, usual class: inhibitors; AID 1671194;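 note: potency is the fitted concentration of half-maximal effect; plate controls were DMSO cells for no effect and cell-free wells for full effect; nearly all actives have a fitted effect of over 45% in size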
FLuc inh – inhibitors of firefly (Photinus pyralis) luciferase; Potency, µM (highest dose often 115 µM), most hits filed as inhibitors; 76,000 compounds, 2.5% hits; P08659; purified P. pyralis luciferase, luminescence, biochemical; note: potency is the fitted concentration of half-maximal effect; nearly all actives have a fitted effect of over 65% in size
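Luminescence read by CCD imager after adding enzyme (10nM final) to wells holding compound, titrated in qHTS. Substrates 10uM each D-luciferin and ATP; buffer 50mM Tris acetate pH 7.5, 10mM Mg acetate, Tween-20, BSA.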
3T3 cytotox – NIH 3T3 cell cytotoxicity. NIH 3T3 viability, CellTiter-Glo ATP luminescence, 48-72 h. Potency, µM (titrated, usually from 96.7 µM), inactives show at the highest dose activity change, negative = cytotoxicity, most hits filed as inhibitors. 94,000 compounds, 4.3% hits. AID 1345082; note: potency is the fitted concentration of half-maximal effect; nearly all actives have a fitted effect of over 55% in size
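Mouse fibroblast NIH 3T3 cells, 400 per well, received compound via pintool and were incubated for 48 or 72 hr prior to CellTiter-Glo ATP luminescence measurement.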
HEK cytotox – kills HEK 293 cells | HEK 293 viability, ATP luminescence (CellTiter-Glo), 48-72 h | AID 1345083 | 94,000 compounds, 6.6% hits | Potency, µM (doses to about 115 µM), inactives show top-dose activity change, negative = cytotoxicity, hits mostly inhibitors; note: potency is the fitted concentration of half-maximal effect; nearly all actives have a fitted effect of over 60% in size
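HEK 293 cells at 250 cells/well were exposed to compounds by pintool transfer for 48 or 72 hr at 37 degree Celsius, 5% CO2. Viability was read as ATP-coupled luminescence with CellTiter-Glo after 10 min at room temperature.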
IP6K1 inh – blocks human inositol hexakisphosphate kinase 1. Q92551. IP6K1 kinase, ADP-Glo luminescence, 2 h; active compounds read low. activity change, % (series mostly up to about 58 µM). 140,000 compounds, 0.81% hits. AID 1645851; in the data active = activity change below about -25%
Target sequence (Q92551 whole entry, looked up): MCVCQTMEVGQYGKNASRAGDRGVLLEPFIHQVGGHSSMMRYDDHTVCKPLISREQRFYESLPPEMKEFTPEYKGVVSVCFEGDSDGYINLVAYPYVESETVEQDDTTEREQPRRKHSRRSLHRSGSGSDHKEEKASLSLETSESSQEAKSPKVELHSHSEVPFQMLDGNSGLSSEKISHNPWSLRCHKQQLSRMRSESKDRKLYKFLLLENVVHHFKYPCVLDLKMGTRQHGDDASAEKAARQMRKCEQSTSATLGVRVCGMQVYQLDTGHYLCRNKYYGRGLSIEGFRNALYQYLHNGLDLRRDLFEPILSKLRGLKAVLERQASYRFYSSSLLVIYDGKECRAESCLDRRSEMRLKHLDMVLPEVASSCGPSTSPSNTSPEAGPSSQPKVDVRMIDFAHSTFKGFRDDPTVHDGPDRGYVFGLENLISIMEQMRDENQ
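ADP-Glo luminescence measures ADP made by human IP6K1 during a 2 h RT reaction with ATP/IP6 (mix at 1.3 mM/130 uM); top library doses 57.5 and 19.1 uM final.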
SNCA viab count – counter-screen for SNCA expression inhibitors: cell viability; HEK-293-SNCA-luc viability, GF-AFC fluorescence, 24 h; Potency, µM (doses to about 57.1 µM), for the others: at the highest dose activity change, negative = cytotoxicity, hits mostly cytotoxic; 150,000 compounds, 0.12% hits; AID 1671193;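 note: potency is the fitted concentration of half-maximal effect; 0% = DMSO-treated cells and -100% = medium-only wells without cells; nearly all actives have a fitted effect of over 30% in size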
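HEK-293-SNCA-luc cells (1500/well) plated 24 h, then exposed 24 h to a dilution series; GF-AFC added 30 min at 37C, fluorescence 405/540 nm; normalised to medium-only and DMSO wells, Hill fit.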
* = called active by the depositor; i = inactive; ? = inconclusive; nt = no result given; [ ] = remark or other dose. Unless noted, calls come from the whole dose curve; as a rule, active = well fitted curve in the direction sought with a large enough effect; inconclusive = small, poorly fitted or top-dose-only effect, or another doubt; inactive = no such curve, though single readings can be large; an effect the other way counts as inactive or inconclusive. Unless noted, % is set by controls: 0 for no effect and ±100 for the full control effect.

SMILES	SNCA expr inh	FLuc inh	3T3 cytotox	HEK cytotox	IP6K1 inh	SNCA viab count
O=C(c1ccc(C(F)(F)F)cc1)N1CCC2(C1)C(=NC1CCCCC1)NC(=O)N2c1cc(F)cc(F)c1 (configuration not stated)	-12%	nt	25µM*	-5%	2	5%
COCCOc1cc(C)c2c(c1C)C[C@H](C(C)C(=O)N1CCC(O)CC1)CC2 (some centres not stated)	47%[87.6 µM]	i	-34%[174 µM]	0%[172 µM]	-8	-3%[87.6 µM]
CC(=O)NCCNC[C@@H]1C=C(C)[C@H](Cc2nnc(-c3ccc(C)cc3)o2)C[C@H]1C(C)C	-24%[87.6 µM]	i	40µM*	56µM*	-7	-29%[87.6 µM]
COc1ccc(NC(=O)c2cc(-c3ccccc3C(F)(F)F)nc3c2cnn3C)cc1OC	nt	nt	?	32µM*	4	nt
Cc1noc(C)c1-c1cc2c(cc(C)n2CCN(C)C)c(-c2ccccc2)n1	0%[87.6 µM]	i	22µM*	?	-3	-16%[87.6 µM]
O=c1c2nc(Nc3ccc(C(F)(F)F)cc3)ccc2ncn1C1CC1	120%[87.6 µM]	63µM*	?	?	-2	-15%[87.6 µM]
COc1ccccc1-c1cccc(C(=O)N2CCN(C(=O)NC(C)C)CC2)c1	15%	nt	-15%	?	16	-14%[12.5 µM]
O=C1NCCCCCCN(C(=O)CC2CCCCC2)[C@H]2C[C@H](c3nc(Cc4ccccc4)no3)C[C@@H]12	12%	i	35µM*	?	13	-21%
COc1ccc(CN2CCOC[C@H]2c2ncc(-c3ccc(C)cc3)[nH]2)cc1	-24%[87.6 µM]	i	100µM*	?	7	2%[87.6 µM]
CC(C)NC(=O)C1CCN(c2nccc(Nc3ccccc3Cl)n2)CC1	?	nt	?	?	6	3%[12.5 µM]
COc1ccc(NC(=O)CCC2CCN(S(=O)(=O)c3ccccc3F)CC2)c(OC)c1	-4%	nt	-28%	?	5	10%
CCCCCNC(=O)C1CCCN(Cc2cccc(-c3ccsc3)c2)C1 (configuration not stated)	nt	nt	35µM*	32µM*	-1	nt
CSCCNC(=O)C1CCN(c2nccc(Nc3ccccc3Cl)n2)CC1	?	nt	35µM*	?	1	-7%[12.5 µM]
CNC(=O)N1CCC(Cc2noc(C3CCOCC3)n2)C1 (configuration not stated)	11%	i	-1%	-23%	8	-1%
CNC(=O)c1cc(C2CC2)nc2onc(C3CCN(C(=O)NC(C)C)C3)c12 (configuration not stated)	nt	nt	-23%	-15%	-1	nt
CC1(c2ccccc2)N(Cc2ccccc2C#N)C(=O)OC12CCN(Cc1ccccc1F)CC2 (configuration not stated)	-22%	i	?	?	-7	?
O=C(c1nnn2c1COC(c1ccc(Cl)cc1)C2)N1CCN(C(=O)C2(c3ccccc3)CC2)CC1 (configuration not stated)	?	i	28µM*	22µM*	-8	-22%
Cc1nn(-c2ccc(C(F)(F)F)cc2)c(C)c1[C@@H]1C=C[C@@H](NC(=O)c2cccs2)C1	16%[87.6 µM]	?	28µM*	?	-4	?
Cc1nn2c(c1-c1ccccc1OCc1ccccc1)N(Cc1ccc(C(=O)O)s1)CCC2	11µM*	i	32µM*	35µM*	21	?
O=S1(=O)NCC2(CCCN(Cc3cccnc3)C2)Oc2ncccc21 (configuration not stated)	30%	nt	i	i	10	7%
CN(CC(O)COc1cccc(CNCCc2ccc(F)cc2)c1)C1CCCCC1 (configuration not stated)	1%	i	?	18µM*	8	?
CN(C)c1ccc(C(=C2C=CC(=[N+](C)C)C=C2)c2ccc(N(C)C)cc2)cc1	?	nt	nt	nt	-58*	?
Cc1ccc(Nc2ccnc(N3CCC(NC(=O)Nc4ccc(Cl)cc4)CC3)n2)cc1	-3%	nt	22µM*	25µM*	-6	-22%
Cc1nn(-c2ccccc2)c2c1C(C)N(C1CCN(C(=O)c3cccc(C(F)(F)F)c3)C1)C2=O (configuration not stated)	nt	nt	?	35µM*	0	nt
Cc1cc(C)cc(NC(=O)c2ccc3c(c2)N(C)C2CCCCN2C3=O)c1 (configuration not stated)	52%	?	?	?	-11	8%[12.5 µM]
SMILES	SNCA expr inh	FLuc inh	3T3 cytotox	HEK cytotox	IP6K1 inh	SNCA viab count
CN(C)c1cccc(C(=O)NC2CCN(c3cc(-c4ccc(F)cc4)[nH]n3)CC2)c1	234%	35µM*	?	?	24	9%
O=c1ncn(CC2CC2)c2ccc(-c3ccc(F)cc3F)nc12	88%[87.6 µM]	i	100µM*	-42%[172 µM]	-10	1%[87.6 µM]
Cc1cc(C(=O)Nc2ccc(C(O)[C@H]3COCC(=O)N3Cc3ccc(C(F)(F)F)cc3)cc2)n(C)n1 (some centres not stated)	7%	i	?	?	-14	0%
Cc1noc(C)c1-c1cc2c(c(-c3ccccc3O)c1)C(=O)N(C)C2=O	6%[87.6 µM]	i	?	-34%[172 µM]	10	?
c1ccc(CN2CCC(Oc3cnc4c(ccn4-c4cncnc4)c3)CC2)cc1	-8%[87.6 µM]	i	?	100µM*	-4	-20%[87.6 µM]
COCCn1c(=O)c2c(n1Cc1ccccc1)CN(C(=O)c1cc3ccccc3n1C)CC2	-23%	i	28µM*	-11%	2	4%
COc1cccc(CN2CCC3(COc4ccccc4C(=O)N3)C2)c1 (configuration not stated)	28%[87.6 µM]	i	40µM*	89µM*	29	3%[87.6 µM]
O=C(C1CCCC1)N1CC2(CCN(Cc3ccccn3)C2)Cc2ccccc21 (configuration not stated)	-3%	nt	?	?	5	-24%
CCCN(Cc1ccncc1)C(=O)c1cnc(-c2ccccn2)[nH]c1=O	?	i	?	?	0	-26%
Cc1ncccc1C(=O)N1CCC(Oc2cnc3c(ccn3-c3cncnc3)c2)CC1	-10%[87.6 µM]	i	71µM*	-13%[172 µM]	-15	3%[87.6 µM]
O=C(C1CCOCC1)N1C[C@H]2OC(=O)N(CCc3cccc(Cl)c3)[C@H]2C1	-7%	i	-12%	-8%	12	2%
COc1cc(F)ccc1-c1ccc2c(n1)c(=O)ncn2CC1CC1	-16%[87.6 µM]	i	?	-14%[172 µM]	17	-7%[87.6 µM]
CCC[C@@H](C=O)NC(=O)[C@H](CC(C)C)NC(=O)[C@H](CC(C)C)NC(=O)OCc1ccccc1	1.9µM*	nt	nt	nt	nt	?
